# tim10-1 inh – tim10-1 yeast growth inhibition; S. cerevisiae tim10-1 ts strain growth, BacTiter-Glo, 24 h; inhibition, % at 20 µM; 330,000 compounds, 2.2% hits; AID 463190;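 active = inhibition of at least 40%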;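 also: mutant grown at 25 °C; 0% = DMSO wells with yeast and 100% = wells holding no yeast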
# tim23-1 inh – tim23-1 yeast growth inhibition; S. cerevisiae tim23-1 growth, BacTiter-Glo luminescence, 24 h; inhibition, % at 20 µM; 330,000 compounds, 1.3% hits;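 active = growth inhibition of the mutant yeast at or above 50%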;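 also: temperature-sensitive mutant grown at 25 °C; plate controls were DMSO-treated mutant yeast for no effect and medium wells lacking yeast for full effect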
# PfHsp90 set2 – inhibits growth of yeast expressing Plasmodium falciparum Hsp90 | inhibition, % at 9.4 µM | S. cerevisiae expressing PfHsp90, BacTiter-Glo ATP, 48 h; yeast lacking PDR1 and PDR3 efflux regulators | 310,000 compounds, 0.32% hits;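 active = every replicate shows inhibition above about 80%, whatever the replicate mean, limit read from the data; inconclusive = mean inhibition reaches the set limit but some replicate falls short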;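 also: 0% = DMSO neutral controls and 100% = 20 µM radicicol positive controls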
# Calb FLC – affects C. albicans growth with fluconazole. C. albicans CaCi-2 (fluconazole-resistant clinical isolate) + fluconazole, Alamar Blue growth, 48 h. growth inhibition, % (no concentration beside the values). 300,000 compounds, 0.57% hits;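 active = growth inhibition above about 58% in most replicates, limit read from the data, passing the limit was not always enough; inconclusive = exactly half the replicates above a set limit; inactive = most replicates below a set limit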;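 also: all wells also contain fluconazole at 8 µg/ml as a sub-toxic cotreatment; 0% = median of DMSO wells and 100% = median of geldanamycin control wells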
# TIM10 inh – TIM10 yeast growth inhibition | inhibition, % at 10 µM | 330,000 compounds, 1.4% hits | S. cerevisiae TIM10 strain growth, BacTiter-Glo luminescence, 24 h | AID 463195;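 active = inhibition of 40% or more at the single tested concentration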;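 also: wild-type TIM10 isogenic control strain grown at permissive 25 °C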
# SKKanGAS inh – blocks kanamycin growth of S. pyogenes SKKanGAS strain; BacTiter-Glo, 6 h; 300,000 compounds, 1.3% hits; AID 1662; inhibition, % at 7.5 µM;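 active = mean replicate score, as percent of positive control median, at least 50; inconclusive = mean below 50 but one replicate at or above 50; inactive = mean and every replicate below 50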;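 also: strain carries kanamycin resistance gene driven by streptokinase promoter and grows in 40 µg/ml kanamycin; loss of luminescence reflects streptokinase promoter inhibition or plain growth inhibition; 0% = median of DMSO wells and 100% = positive control at its reference dose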
# Starred values were filed as active, the others as inactive; i = inactive; ? = inconclusive; · = not tested or not shown. The list is not random: actives were taken first. Their share in the collection is about 4.7%.
SMILES,tim10-1 inh,tim23-1 inh,PfHsp90 set2,Calb FLC,TIM10 inh,SKKanGAS inh
O=C(Cc1ccc(Cl)cc1)Nc1ncc([N+](=O)[O-])s1,·,·,-39,60,·,-10
COc1ccccc1N1CCN(C(=O)c2cc3cc(Cl)ccc3[nH]2)CC1,26,26,-16,114*,24,27
CC1CC(C)CN(c2ncc3c(n2)CC(c2ccccc2Cl)CC3=O)C1 (stereo unspecified),32,27,-4,?,24,63*
O=S1(=O)N[C@@H](CC2CCCCC2)COc2cc(Br)ccc21,13,39,43,·,-2,·
Cc1ccc(Nc2nc(N)c([N+](=O)[O-])c(NCc3ccco3)n2)cc1C,11,26,-34,-5,6,60*
O=C(c1ccc2c(c1)OCCO2)C1CCN(C(=O)Nc2ccccc2F)CC1,-3,12,-4,-7,-9,-16
CCOc1cc(/C=N/NC(=O)C2CC2)ccc1OC(C)C,24,33,-7,-12,18,·
Cc1ccc(C)n1-c1nnc(N2CCC(C(=O)NCCCN3CCN(C)CC3)CC2)s1,1,7,-1,2,-4,11
Cc1ccc(C)c(-c2nnc(NC(=O)c3ccco3)o2)c1,1,20,·,83*,-8,-9
Cc1cc(C)c(C(=O)N2CCC(N3CCC(C(=O)NC(C)C)CC3)CC2)o1,-2,-15,-5,7,1,7
CC(C)Cc1nnc(NC(=O)CCC(=O)N2CCN(c3ccccc3)CC2)s1,2,-1,-6,-2,6,103*
CCCCn1cnc2c(oc3nc4c(cc32)CCCC4)c1=O,-20,23,18,38,18,-1
OC(c1cc(-c2ccc(Cl)cc2)nc2ccccc12)C1CCCCN1 (stereo unspecified),·,·,-1,94*,·,11
O=C(Nc1ccccc1-c1nc2ccccc2[nH]1)c1sc2ccccc2c1Cl,6,14,·,12,0,64*
Cc1ccc(NC(=S)Nc2ccc(OC(F)F)c(Cl)c2)cc1Cl,·,·,8,-31,·,11
c1ccc(Oc2cc(-n3cncn3)ncn2)cc1,25,11,-37,9,7,-1
O=C(Nc1nc2c(F)cc(F)cc2s1)c1ccccn1,25,-26,-25,10,21,72*
Cc1nc2ccccc2cc1OCc1ccccc1,30,24,9,107*,17,6
CC(C)(C)c1nc(SCC(=O)NNC(=O)c2ccccc2)c2ccccc2n1,35,38,20,3,0,8
CCOc1cc(/C=N/Nc2cc(C)nc(-n3nc(C)cc3C)n2)ccc1O,13,5,-25,6,-4,66*
CC[n+]1c(/C=C2\Sc3ccccc3N2C)ccc2cccc(C)c21,·,·,-35,102*,·,69*
c1ccc(CN2CCN(c3nc4ccccc4c4ccccc34)CC2)cc1,28,29,0,4,15,76*
CC(C)(O)c1[nH]c2cc(F)ccc2c1C(C)(C)O,·,·,9,35,·,90*
COc1ccc(C(=O)Nc2cccc(/C=C(\CCC(=O)O)c3nc4ccccc4s3)c2)cc1,16,6,-57,-2,6,52*
O=C1/C(=C\c2cccnc2)SC(=S)N1C1CCS(=O)(=O)C1 (stereo unspecified),35,28,-2,91*,10,·
Cc1cccc(OCCn2c(NC(=O)c3ccco3)nc3ccccc32)c1,26,38,-13,-2,33,62*
O=C(O)COC(=O)Cc1ccccc1Nc1c(Cl)cccc1Cl,-7,-3,1,·,-4,1
O=C1CCCN1CCC1CCN(C2CC(=O)N(c3ccc(Cl)cc3)C2=O)CC1 (stereo unspecified),36,39,102*,?,32,-6
CC1CCN(c2ccccc2NC(=O)c2ccc(Br)o2)CC1,3,26,11,-1,-8,88*
